This note sets out measurements from ChEMBL document CHEMBL1961873, “Compounds: GSK PKIS; Assays: Nanosyn kinase panel” (2012).

Assay [1] addresses Tyrosine-protein kinase SYK (Homo sapiens) (UniProt P43405). Conditions: at 1 µM.
The target of assay [2] is T1, Tyrosine-protein kinase Tec (Homo sapiens) (UniProt P42680).
T1 sequence (whole entry): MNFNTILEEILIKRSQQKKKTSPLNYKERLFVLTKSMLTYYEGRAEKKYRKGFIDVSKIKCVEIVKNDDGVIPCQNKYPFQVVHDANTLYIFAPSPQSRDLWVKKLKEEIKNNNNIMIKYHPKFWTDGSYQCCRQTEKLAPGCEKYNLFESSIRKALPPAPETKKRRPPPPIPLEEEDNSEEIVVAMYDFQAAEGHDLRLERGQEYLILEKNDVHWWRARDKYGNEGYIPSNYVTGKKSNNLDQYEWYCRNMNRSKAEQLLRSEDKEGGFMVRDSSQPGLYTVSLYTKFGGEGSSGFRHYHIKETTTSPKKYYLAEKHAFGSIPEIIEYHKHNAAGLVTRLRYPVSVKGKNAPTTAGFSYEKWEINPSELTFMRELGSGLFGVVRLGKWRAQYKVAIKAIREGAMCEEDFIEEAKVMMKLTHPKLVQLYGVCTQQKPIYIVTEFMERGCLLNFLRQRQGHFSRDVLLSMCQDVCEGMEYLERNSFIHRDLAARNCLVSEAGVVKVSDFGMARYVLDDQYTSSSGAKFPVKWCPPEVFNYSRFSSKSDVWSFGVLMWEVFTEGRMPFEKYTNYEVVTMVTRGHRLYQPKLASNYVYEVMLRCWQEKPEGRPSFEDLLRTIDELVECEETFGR
Particulars: at 0.1 µM.

For assay [3], the target named is T1, Tyrosine-protein kinase Tec (Homo sapiens). Particulars: at 1 µM.
In assay [4] the target is Angiopoietin-1 receptor (Homo sapiens) (UniProt Q02763). Conditions: at 0.1 µM.
For assay [5] the target is unchanged. Conditions: at 1 µM.
Assay [6] addresses T2, Non-receptor tyrosine-protein kinase TNK1 (Homo sapiens) (UniProt Q13470).
T2 sequence (whole entry): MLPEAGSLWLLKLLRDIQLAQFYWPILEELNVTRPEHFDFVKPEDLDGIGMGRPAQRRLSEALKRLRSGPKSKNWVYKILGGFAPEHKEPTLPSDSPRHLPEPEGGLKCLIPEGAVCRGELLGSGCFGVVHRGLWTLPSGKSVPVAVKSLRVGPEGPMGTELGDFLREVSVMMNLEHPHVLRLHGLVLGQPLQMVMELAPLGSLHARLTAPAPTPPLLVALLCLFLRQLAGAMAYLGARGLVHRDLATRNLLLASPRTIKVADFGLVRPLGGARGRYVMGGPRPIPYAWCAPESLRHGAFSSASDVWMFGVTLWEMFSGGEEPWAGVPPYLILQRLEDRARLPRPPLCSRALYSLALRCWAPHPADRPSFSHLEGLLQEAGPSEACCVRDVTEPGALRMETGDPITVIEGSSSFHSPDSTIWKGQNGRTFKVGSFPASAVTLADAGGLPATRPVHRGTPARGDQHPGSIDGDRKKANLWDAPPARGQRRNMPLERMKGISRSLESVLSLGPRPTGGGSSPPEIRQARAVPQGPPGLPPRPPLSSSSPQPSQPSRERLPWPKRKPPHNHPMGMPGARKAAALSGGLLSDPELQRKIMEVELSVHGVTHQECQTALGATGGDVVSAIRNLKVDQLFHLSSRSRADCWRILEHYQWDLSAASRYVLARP
Conditions: at 0.1 µM.

Assay [7] has as its target T2, Non-receptor tyrosine-protein kinase TNK1 (Homo sapiens). Particulars: at 1 µM.
Assay [8] deals with Activated CDC42 kinase 1 (Homo sapiens) (UniProt Q07912). Particulars: at 0.1 µM.
Assay [9] has the same target. Particulars: at 1 µM.
Assay [10] addresses High affinity nerve growth factor receptor (Homo sapiens) (UniProt P04629). Particulars: at 0.1 µM.
Assay [11] has the same target. Particulars: at 1 µM.
Assay [12] deals with BDNF/NT-3 growth factors receptor (Homo sapiens) (UniProt Q16620). Conditions: at 0.1 µM.
Assay [13] shares this target. Particulars: at 1 µM.
In assay [14] the target is NT-3 growth factor receptor (Homo sapiens) (UniProt Q16288). Conditions: at 0.1 µM.
For assay [15] the target is unchanged. Conditions: at 1 µM.
The target of assay [16] is T3, Tyrosine-protein kinase TXK (Homo sapiens) (UniProt P42681).
T3 sequence (whole entry): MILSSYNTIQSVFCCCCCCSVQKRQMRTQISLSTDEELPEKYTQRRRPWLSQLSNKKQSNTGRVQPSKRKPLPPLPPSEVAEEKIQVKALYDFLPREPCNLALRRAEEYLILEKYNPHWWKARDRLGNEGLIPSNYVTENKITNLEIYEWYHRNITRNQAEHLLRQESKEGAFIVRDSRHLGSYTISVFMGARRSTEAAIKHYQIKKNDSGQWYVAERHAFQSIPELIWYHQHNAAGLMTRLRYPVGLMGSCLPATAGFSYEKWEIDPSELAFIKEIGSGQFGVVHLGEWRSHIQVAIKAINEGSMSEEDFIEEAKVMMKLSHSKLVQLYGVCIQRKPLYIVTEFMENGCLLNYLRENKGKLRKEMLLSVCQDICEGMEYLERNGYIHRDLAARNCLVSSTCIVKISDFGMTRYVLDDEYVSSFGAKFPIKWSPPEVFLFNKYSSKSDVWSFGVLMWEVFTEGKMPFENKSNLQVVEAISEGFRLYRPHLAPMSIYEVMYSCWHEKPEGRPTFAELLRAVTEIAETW
Conditions: at 0.1 µM.

The target in assay [17] is T3, Tyrosine-protein kinase TXK (Homo sapiens). Conditions: at 1 µM.
The target in assay [18] is Non-receptor tyrosine-protein kinase TYK2 (Homo sapiens) (UniProt P29597). Conditions: at 0.1 µM.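 Further: each value is a mean of the inhibition readings.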
Assay [19] addresses T4, Dual specificity protein kinase TTK (Homo sapiens) (UniProt P33981).
T4 sequence (whole entry): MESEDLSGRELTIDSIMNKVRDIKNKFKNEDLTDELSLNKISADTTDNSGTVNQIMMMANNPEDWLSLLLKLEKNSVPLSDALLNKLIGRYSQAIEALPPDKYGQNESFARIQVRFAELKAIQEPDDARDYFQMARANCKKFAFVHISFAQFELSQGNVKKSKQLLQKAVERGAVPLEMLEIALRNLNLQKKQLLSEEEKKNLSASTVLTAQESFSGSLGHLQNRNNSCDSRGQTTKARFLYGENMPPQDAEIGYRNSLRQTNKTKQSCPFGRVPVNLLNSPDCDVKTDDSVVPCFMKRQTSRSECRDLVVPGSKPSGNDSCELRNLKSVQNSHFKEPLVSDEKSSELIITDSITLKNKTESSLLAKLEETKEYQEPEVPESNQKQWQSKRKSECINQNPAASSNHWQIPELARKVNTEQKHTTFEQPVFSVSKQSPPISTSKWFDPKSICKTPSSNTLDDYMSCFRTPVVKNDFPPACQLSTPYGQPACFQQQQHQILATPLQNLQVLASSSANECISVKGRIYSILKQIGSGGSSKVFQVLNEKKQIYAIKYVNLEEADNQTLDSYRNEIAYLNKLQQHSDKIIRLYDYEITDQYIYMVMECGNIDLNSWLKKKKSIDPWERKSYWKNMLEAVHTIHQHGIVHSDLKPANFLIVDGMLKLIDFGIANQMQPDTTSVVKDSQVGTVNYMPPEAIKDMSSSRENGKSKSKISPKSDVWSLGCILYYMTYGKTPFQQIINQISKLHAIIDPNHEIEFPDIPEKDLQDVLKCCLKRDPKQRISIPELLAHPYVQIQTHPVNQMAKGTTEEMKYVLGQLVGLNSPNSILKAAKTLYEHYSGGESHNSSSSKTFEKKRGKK
Conditions: at 1 µM.

For assay [20], the target named is T5, Aurora kinase A (Homo sapiens) (UniProt O14965).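 Further: each reported value is a mean percent inhibition of Aurora-A.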
T5 sequence (whole entry): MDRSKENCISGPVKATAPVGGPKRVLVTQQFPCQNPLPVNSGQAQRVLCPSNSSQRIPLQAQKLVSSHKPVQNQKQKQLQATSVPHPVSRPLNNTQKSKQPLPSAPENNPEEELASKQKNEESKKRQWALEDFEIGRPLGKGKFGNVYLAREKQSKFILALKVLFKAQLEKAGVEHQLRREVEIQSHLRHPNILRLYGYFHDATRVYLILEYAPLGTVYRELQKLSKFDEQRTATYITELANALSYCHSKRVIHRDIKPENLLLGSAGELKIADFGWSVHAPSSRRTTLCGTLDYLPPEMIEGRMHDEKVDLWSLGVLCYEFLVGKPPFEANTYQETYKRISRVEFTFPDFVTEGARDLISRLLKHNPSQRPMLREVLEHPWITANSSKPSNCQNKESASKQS
Particulars: at 0.1 µM.

Chain of BDNF/NT-3 growth factors receptor (Homo sapiens) (Q16620 32-822 limits assumed): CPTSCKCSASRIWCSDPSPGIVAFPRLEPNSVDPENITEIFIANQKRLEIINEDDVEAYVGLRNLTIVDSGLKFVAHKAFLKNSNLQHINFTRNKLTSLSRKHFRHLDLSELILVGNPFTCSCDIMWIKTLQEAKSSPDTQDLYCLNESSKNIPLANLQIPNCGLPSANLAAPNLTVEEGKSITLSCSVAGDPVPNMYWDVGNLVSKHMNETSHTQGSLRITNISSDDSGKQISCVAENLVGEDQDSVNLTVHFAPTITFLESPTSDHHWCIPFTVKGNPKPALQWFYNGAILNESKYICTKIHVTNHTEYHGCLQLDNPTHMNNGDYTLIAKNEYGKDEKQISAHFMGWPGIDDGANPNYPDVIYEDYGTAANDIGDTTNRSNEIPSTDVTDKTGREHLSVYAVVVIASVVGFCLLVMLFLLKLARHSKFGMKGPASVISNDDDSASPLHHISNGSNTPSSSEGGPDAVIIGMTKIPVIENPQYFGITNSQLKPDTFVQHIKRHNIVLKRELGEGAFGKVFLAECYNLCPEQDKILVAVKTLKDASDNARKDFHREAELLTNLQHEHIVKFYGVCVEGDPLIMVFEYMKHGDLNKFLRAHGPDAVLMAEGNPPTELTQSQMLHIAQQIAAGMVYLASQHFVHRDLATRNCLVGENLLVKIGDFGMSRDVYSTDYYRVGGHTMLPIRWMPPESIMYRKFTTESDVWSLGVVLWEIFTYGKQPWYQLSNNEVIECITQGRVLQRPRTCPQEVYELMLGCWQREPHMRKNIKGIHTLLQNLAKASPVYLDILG
Chain of Activated CDC42 kinase 1 (Homo sapiens) (Q07912 whole entry, looked up): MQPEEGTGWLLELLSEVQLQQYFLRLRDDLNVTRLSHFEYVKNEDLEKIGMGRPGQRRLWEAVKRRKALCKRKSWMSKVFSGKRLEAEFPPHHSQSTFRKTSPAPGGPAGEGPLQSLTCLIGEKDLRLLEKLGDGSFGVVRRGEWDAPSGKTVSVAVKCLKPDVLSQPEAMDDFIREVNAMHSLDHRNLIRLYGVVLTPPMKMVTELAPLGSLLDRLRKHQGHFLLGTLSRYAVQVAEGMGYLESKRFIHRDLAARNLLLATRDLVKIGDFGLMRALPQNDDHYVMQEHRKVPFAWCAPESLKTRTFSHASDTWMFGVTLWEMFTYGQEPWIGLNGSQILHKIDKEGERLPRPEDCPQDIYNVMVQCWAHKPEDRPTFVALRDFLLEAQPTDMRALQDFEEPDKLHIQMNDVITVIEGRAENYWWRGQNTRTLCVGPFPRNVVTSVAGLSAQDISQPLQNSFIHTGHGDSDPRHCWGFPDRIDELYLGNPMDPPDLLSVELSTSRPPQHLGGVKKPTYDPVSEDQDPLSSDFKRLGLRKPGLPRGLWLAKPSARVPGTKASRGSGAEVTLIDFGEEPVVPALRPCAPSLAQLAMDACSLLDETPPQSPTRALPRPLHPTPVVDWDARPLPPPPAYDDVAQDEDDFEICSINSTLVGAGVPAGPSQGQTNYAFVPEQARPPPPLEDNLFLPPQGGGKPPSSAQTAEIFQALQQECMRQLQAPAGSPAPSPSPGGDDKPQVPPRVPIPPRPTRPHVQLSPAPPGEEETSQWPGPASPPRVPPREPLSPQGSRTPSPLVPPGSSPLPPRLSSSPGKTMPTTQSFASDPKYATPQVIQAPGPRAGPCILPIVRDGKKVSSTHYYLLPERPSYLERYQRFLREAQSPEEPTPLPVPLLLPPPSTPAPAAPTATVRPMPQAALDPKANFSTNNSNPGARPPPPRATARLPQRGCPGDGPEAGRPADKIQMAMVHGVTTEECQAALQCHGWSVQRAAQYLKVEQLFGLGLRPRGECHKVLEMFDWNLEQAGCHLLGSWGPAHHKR
Chain of Angiopoietin-1 receptor (Homo sapiens) (Q02763 whole entry): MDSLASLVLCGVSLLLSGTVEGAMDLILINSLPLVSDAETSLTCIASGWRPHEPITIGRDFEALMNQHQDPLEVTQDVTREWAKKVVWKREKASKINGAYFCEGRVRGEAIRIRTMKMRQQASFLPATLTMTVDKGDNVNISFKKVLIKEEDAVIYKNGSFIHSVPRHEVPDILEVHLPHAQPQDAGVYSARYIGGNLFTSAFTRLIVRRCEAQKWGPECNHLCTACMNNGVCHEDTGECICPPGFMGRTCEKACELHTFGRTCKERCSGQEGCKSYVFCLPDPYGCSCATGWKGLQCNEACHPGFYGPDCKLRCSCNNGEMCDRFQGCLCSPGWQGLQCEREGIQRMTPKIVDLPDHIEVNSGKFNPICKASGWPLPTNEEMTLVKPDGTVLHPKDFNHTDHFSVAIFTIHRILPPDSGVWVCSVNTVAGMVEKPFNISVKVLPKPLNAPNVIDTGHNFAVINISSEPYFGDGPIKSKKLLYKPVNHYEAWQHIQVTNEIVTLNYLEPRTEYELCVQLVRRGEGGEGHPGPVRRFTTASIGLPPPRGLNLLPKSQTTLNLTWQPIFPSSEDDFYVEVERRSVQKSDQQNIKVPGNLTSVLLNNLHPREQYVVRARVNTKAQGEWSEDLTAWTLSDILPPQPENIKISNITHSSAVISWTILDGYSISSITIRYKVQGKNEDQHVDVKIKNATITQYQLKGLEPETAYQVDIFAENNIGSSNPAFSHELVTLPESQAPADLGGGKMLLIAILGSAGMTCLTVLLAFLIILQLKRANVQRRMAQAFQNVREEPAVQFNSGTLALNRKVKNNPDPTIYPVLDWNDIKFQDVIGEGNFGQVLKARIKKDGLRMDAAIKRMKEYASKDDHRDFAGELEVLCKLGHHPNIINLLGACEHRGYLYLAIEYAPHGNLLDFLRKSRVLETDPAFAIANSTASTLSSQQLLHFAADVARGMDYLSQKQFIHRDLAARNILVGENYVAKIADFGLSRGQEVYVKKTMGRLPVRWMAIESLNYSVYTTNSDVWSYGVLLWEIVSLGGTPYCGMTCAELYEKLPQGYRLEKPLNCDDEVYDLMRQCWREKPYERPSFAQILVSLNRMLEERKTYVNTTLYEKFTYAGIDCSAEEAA
Chain of High affinity nerve growth factor receptor (Homo sapiens) (P04629 33-796 limits assumed): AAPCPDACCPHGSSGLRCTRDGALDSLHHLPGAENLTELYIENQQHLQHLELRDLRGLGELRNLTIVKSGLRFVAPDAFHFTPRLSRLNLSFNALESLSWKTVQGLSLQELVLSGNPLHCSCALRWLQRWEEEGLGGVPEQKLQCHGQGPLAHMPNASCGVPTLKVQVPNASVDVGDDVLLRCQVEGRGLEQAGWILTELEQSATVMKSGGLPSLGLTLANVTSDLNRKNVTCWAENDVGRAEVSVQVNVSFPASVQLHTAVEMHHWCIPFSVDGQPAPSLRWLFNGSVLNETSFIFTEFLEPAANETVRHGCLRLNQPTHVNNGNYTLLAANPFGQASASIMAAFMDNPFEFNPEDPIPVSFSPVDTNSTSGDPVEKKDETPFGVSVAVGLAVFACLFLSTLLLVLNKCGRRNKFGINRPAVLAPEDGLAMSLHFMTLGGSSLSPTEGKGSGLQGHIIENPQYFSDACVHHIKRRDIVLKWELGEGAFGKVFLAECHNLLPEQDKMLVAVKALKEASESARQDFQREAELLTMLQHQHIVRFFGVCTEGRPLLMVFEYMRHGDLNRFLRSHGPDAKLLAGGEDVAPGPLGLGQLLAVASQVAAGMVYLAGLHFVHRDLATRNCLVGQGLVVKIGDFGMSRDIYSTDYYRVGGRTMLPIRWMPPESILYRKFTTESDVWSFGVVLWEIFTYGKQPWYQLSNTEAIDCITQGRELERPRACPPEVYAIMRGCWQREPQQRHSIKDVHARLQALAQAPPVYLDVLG
Chain of Non-receptor tyrosine-protein kinase TYK2 (Homo sapiens) (P29597 whole entry): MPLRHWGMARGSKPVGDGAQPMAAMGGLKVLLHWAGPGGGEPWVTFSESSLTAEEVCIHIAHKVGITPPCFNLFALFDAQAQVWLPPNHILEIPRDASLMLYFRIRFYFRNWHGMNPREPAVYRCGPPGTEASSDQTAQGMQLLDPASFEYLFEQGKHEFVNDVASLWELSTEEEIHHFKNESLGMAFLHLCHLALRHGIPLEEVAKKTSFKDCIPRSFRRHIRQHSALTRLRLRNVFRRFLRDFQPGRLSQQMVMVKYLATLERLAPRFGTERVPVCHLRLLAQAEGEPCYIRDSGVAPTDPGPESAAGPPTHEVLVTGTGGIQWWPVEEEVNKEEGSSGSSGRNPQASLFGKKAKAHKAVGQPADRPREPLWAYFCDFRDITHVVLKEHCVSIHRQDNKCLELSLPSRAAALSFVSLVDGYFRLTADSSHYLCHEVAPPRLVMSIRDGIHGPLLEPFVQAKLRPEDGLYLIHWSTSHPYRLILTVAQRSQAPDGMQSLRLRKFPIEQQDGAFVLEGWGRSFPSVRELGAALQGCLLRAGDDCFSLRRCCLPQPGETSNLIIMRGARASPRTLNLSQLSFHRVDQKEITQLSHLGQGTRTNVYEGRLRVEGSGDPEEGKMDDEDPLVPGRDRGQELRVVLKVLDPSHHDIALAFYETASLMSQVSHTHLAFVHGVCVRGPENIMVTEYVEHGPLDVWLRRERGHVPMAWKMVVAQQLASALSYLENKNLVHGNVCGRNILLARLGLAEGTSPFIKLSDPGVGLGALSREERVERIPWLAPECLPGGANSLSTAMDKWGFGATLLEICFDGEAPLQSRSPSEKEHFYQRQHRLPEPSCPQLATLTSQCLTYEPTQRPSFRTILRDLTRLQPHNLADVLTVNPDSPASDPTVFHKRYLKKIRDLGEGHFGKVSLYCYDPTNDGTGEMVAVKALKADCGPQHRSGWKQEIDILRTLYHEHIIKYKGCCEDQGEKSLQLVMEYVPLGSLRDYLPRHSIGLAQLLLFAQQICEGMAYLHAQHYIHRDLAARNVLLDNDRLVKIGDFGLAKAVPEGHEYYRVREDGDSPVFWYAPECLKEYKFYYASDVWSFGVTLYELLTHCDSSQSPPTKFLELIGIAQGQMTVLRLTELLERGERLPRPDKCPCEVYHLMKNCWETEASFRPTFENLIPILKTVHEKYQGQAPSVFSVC

Regarding `CCc1cccc(NC(=O)Nc2ccc(Oc3ccc4nc(NC(=O)OC)[nH]c4c3)cc2)c1`, the inhibition in assay [1] is -0.99%; in assay [2], 2.07%; in assay [3], 3.91%; in assay [4], 46.2%; in assay [5], 55.7%; in assay [6], 3.34%. The inhibition in [7] was 13.8%; in assay [8], -0.42%; in assay [9] it was 1.35%; in [10], 30.8%; in [11], 43.7%; in assay [12] it was 21.4%. The inhibition in assay [13] was 30.7%; in assay [14], 20.4%; in assay [15], 30.3%; in [16], 2.03%; in assay [17], 5.13%; in [18] it was -5.85%. Further, the inhibition was 6.45% in [19] and 2.16% in [20].

On to `O=C1Nc2ccc(C(=O)c3ccco3)cc2C1=Cc1cc(Cl)c(O)c(Cl)c1`, for which the inhibition in [1] was -0.93%; in assay [2] it was 3.56%; in assay [3] it was 9.55%; in assay [4], 2.1%; in assay [5] it was 3.01%; in [6] it was 38.9%. The inhibition in [7] is 85.3%; in [8], 1.92%; in assay [9] it was 6.27%; in assay [10], 4.97%; in assay [11] it was 21%; in [12], 5.68%. Besides, the inhibition in assay [13] is 29.1%; in assay [14], 9.19%; in assay [15] it was 47.1%; in assay [16], 3.45%; in assay [17] it was 11.2%; in assay [18] it was -3.77%. Further, the inhibition in [19] is 21.9%; in assay [20], 7.35%.

As for `O=C1NC(=O)C(N2CCc3ccccc32)=C1c1ccc(Cl)cc1`, the inhibition in assay [1] was -1.26%; in assay [2], 6.1%; in assay [3], 9.11%; in assay [4] it was 5.59%; in assay [5], 8.86%; in [6] it was 4.03%. Besides, the inhibition in [7] was -0.43%; in [8] it was 3.17%; in [9], 1.5%; in assay [10], 4.36%; in assay [11] it was 3.04%; in assay [12] it was 3.69%. In addition, the inhibition in assay [13] is 7%; in [14] it was 2.99%; in assay [15], 4.89%; in assay [16], 5.42%; in [17], 8.99%; in assay [18], -4.08%. Moreover, the inhibition in assay [19] is 2.25%; in assay [20], 2.79%.

For the compound `Cc1nnc(-c2ccc(C)c(-c3ccc(C(=O)Nc4cccc(C#N)c4)cc3)c2)o1`, the inhibition is -0.57% in assay [1]; 4.05% in [2]; 3.86% in [3]; 3.65% in assay [4]; 5.45% in assay [5]; -0.4% in assay [6]. For the same compound, the inhibition in assay [7] is 5.43%; in assay [8] it was 0.82%; in assay [9], 2%; in assay [10], 1.28%; in assay [11], -1.21%; in assay [12], 1.33%. Moreover, the inhibition is 3.51% in assay [13]; -0.42% in [14]; 3.49% in assay [15]; 3.37% in assay [16]; 4.78% in [17]; -1.14% in assay [18]. The results for the inhibition in assay [19] and in assay [20] were 6.46% and 0.8%, respectively.

The term inhibition denotes the drop in the measured response relative to a control, in per cent.
